This passage reports Potency results from PubChem BioAssay (NCATS).

Results filed as inconclusive are left out. The source made the active and inactive calls. Calls follow the shape of the dose curve; as a rule, active = well fitted cell-killing curve with a large enough effect; inconclusive = small, poorly fitted or top-dose-only effect, or effect the other way; inactive = no such curve, though single readings can be large or run the other way.

The nature of assay [1]: Quantitative High-Throughput drug screen in 47 multiple myeloma cell lines against the NCATS MIPE library collection: OCIMY1_PLB cell viability assay (AID 1918979). Also: nearly all actives have a fitted effect of over 35% in size. In outline: (§1)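 qHTS format: cells plated (500/well), pin-dosed with MIPE 4.0 compounds, kept 48 h at 37 °C. Readout was CellTiter-Glo luminescence, median RLU.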
The nature of assay [2]: Quantitative High-Throughput drug screen in 47 multiple myeloma cell lines against the NCATS MIPE library collection: MM1S_ATCC cell viability assay (AID 1918980). Also: nearly all actives have a fitted effect of over 45% in size. The gist of the method: as §1
The nature of assay [3]: Quantitative High-Throughput drug screen in 47 multiple myeloma cell lines against the NCATS MIPE library collection: MM1R_ATCC cell viability assay (AID 1918981). Also: nearly all actives have a fitted effect of over 35% in size. The gist of the method: as §1
A short description of assay [4]: Quantitative High-Throughput drug screen in 47 multiple myeloma cell lines against the NCATS MIPE library collection: L363_DSMZ cell viability assay (AID 1918984). Also: nearly all actives have a fitted effect of over 40% in size. Conditions: L363 myeloma viability, CellTiter-Glo ATP luminescence, 48 h; viability (% of control): at 45.8 µM (top of the series). The gist of the method:
as §1
For orientation: ATP-based viability assays read luminescence as a measure of living cells.

A short description of assay [5]: Quantitative High-Throughput drug screen in 47 multiple myeloma cell lines against the NCATS MIPE library collection: KMS28PE_JCRB cell viability assay (AID 1918983). Also: nearly all actives have a fitted effect of over 35% in size. The gist of the method:
as §1

Assay [6] can be described thus: Quantitative High-Throughput drug screen in 47 multiple myeloma cell lines against the NCATS MIPE library collection: KMS34_JCRB cell viability assay (AID 1918985). Also: nearly all actives have a fitted effect of over 40% in size. The gist of the method: as §1
Assay [7] in a line: Quantitative High-Throughput drug screen in 47 multiple myeloma cell lines against the NCATS MIPE library collection: OPM1_PLB cell viability assay (AID 1918989). Also: nearly all actives have a fitted effect of over 40% in size. In outline:
as §1

Assay [8] is described as follows: Quantitative High-Throughput drug screen in 47 multiple myeloma cell lines against the NCATS MIPE library collection: OCIMY7_PLB cell viability assay (AID 1918987). Also: nearly all actives have a fitted effect of over 65% in size. The note with it: OCI-MY7 myeloma viability, CellTiter-Glo ATP, 48 h; viability (% of DMSO): at 45.8 µM (top of the series). The gist of the method:
as §1

The nature of assay [9]: Quantitative High-Throughput drug screen in 47 multiple myeloma cell lines against the NCATS MIPE library collection: OCIMY5_PLB cell viability assay (AID 1918988). Also: nearly all actives have a fitted effect of over 65% in size. The gist of the method: as §1
The nature of assay [10]: Quantitative High-Throughput drug screen in 47 multiple myeloma cell lines against the NCATS MIPE library collection: LP1_DSMZ cell viability assay (AID 1918982). Also: nearly all actives have a fitted effect of over 35% in size. In outline: as §1
Potency is read from the fitted curve at half-maximal effect.

With `Cc1cc2c(cc1C1(c3ccc(C(=O)O)cn3)CC1)C(C)(C)CCC2(C)C`, the Potency is 0.0015 µM (active) in [1] and 6.62 µM (active) in assay [3]. For the same compound, the Potency result in [2] and in assay [4] was “inactive” in each case.

For the compound `CC1(C)OC2CC3C4CC(F)C5=CC(=O)C=CC5(C)C4C(O)CC3(C)[C@]2(C(=O)CO)O1` (stereo partly drawn), the Potency result in assay [1], in assay [3], in assay [5] and in assay [7] was “inactive” each time. Moreover, the Potency was 0.0166 µM (active) in assay [2], 0.132 µM (active) in [4] and 0.0209 µM (active) in assay [6].

Regarding `Cc1ccc2c(c1)c1c(n2CCc2ccc(C)nc2)CCN(C)C1`, the Potency result in assay [1], in [2], in assay [3] and in assay [5] was “inactive” in each case.

With `Cc1csc(-c2nnc(Nc3ccc(Oc4ncccc4-c4ccnc(N)n4)cc3)c3ccccc23)c1`, the Potency is 5.26 µM (active) in assay [1]; 18.7 µM (active) in assay [2]; 20.9 µM (active) in [3]; 20.9 µM (active) in [4]; 18.7 µM (active) in assay [7].

With `CN1CCc2c(n(Cc3ccc(C(=O)NO)cc3)c3ccccc23)C1`, the Potency in assay [1] was 18.7 µM (active); in assay [2] it was 16.6 µM (active); in assay [3], 18.7 µM (active); in assay [6] it was 16.6 µM (active); in [8] it was 4.18 µM (active); in assay [9], 16.6 µM (active). Moreover, in [7], the Potency is 16.6 µM (active).

Turning to `C=CCc1cccc(C=NNC(=O)CN2CCN(Cc3ccccc3)CC2)c1O`, the Potency in [1] was 8.33 µM (active); in assay [2], 9.35 µM (active); in assay [3], 10.5 µM (active); in [5], 20.9 µM (active); in assay [4], 6.62 µM (active); in assay [6] it was 4.69 µM (active). The Potency in [8] is 14.8 µM (active); in [9], 7.43 µM (active); in [7], 20.9 µM (active).

Turning to `O=C1C(c2c(O)[nH]c3ccccc23)=Nc2ccccc21`, the Potency result in assay [1], in [4] and in assay [7] was “inactive” in each case. In addition, the Potency in [2] was 0.118 µM (active); in assay [3], 1.48 µM (active); in assay [5] it was 9.35 µM (active); in [6], 7.43 µM (active); in assay [9] it was 1.32 µM (active).

As to `CCC(=C(c1ccc(O)cc1)c1ccc(OCCNC)cc1)c1ccccc1`, the Potency is 23.5 µM (active) in assay [1]; 20.9 µM (active) in [2]; 23.5 µM (active) in [3]; 26.4 µM (active) in [6]; 16.6 µM (active) in assay [8]; 18.7 µM (active) in [9]. In [7], the Potency is 18.7 µM (active).

As for `CC(C)CN(C[C@H](O)[C@H](Cc1ccccc1)NC(=O)O[C@H]1CCOC1)S(=O)(=O)c1ccc(N)cc1`, the Potency result in [1] and in assay [6] was “inactive” throughout. The Potency in assay [2] is 16.6 µM (active); in assay [3] it was 16.6 µM (active); in assay [9], 2.96 µM (active); in assay [7], 26.4 µM (active).

As to `COc1ccc(C=CC(=O)Nc2ccccc2C(=O)O)cc1OC`, the Potency entry in [1], in assay [5], in assay [6] and in assay [7] was “inactive” in each case. For the same compound, in assay [2], the Potency is 11.8 µM (active).

For the compound `Cc1c(-c2cccc3c(CCCOc4cccc5ccccc45)c(C(=O)O)n(Cc4cccnc4)c23)c(COc2ccc(N3CCN([S+](=O)([O-])N(C)C)CC3)cc2)nn1C`, the Potency result in assay [1] and in [4] was “inactive” each time. Besides, the Potency in [2] is 23.5 µM (active); in assay [10] it was 18.7 µM (active).

Turning to `C[C@]12CC[C@@H]3c4ccc(O)cc4CC[C@H]3[C@H]1[C@@H](O)[C@@H](O)[C@H]2O`, the Potency result in [1], in assay [10], in [4], in [6] and in [7] was “inactive” in each case. Also, the Potency in assay [2] is 26.4 µM (active).

Turning to `CC(C)(O)CC(=O)NCCn1ccc2ncnc(Nc3ccc(Oc4cccc(C(F)(F)F)c4)c(Cl)c3)c21`, the Potency result in [1] was “inactive”. The Potency in assay [2] is 0.332 µM (active); in assay [5] it was 26.4 µM (active); in [6], 23.5 µM (active); in [8], 13.2 µM (active); in assay [9], 1.18 µM (active); in [7] it was 26.4 µM (active).

On to `COc1ccc(-c2cc3nccn3c(Nc3ncccc3C(N)=O)n2)cc1OC`, for which the Potency result in assay [1] was “inactive”. The Potency in assay [2] was 14.8 µM (active); in assay [10], 3.32 µM (active); in assay [5], 5.9 µM (active); in [8], 0.148 µM (active); in assay [9] it was 3.32 µM (active); in assay [7], 2.09 µM (active).

Take `CCCCC[C@H](O)C=C[C@H]1[C@H](O)CC(=O)[C@H]1CCCCCCC(=O)O`: the Potency result in [1], in [10], in assay [5] and in assay [4] was “inactive” in each case. Also, the Potency in assay [2] is 3.32 µM (active).

Consider `C[C@@H]1CC=CC=CC=CC=C[C@@H](O[C@@H]2O[C@H](C)[C@@H](O)[C@H](N)[C@H]2O)C[C@@H]2O[C@](O)(C[C@@H](O)C[C@@H]3O[C@@H]3C=CC(=O)O1)C[C@H](O)[C@@H]2C(=O)O`, for which the Potency in [1] was 9.35 µM (active); in [2], 20.9 µM (active); in assay [5], 14.8 µM (active); in [6], 18.7 µM (active); in [8], 2.96 µM (active); in assay [9], 11.8 µM (active). Moreover, the Potency in assay [7] was 16.6 µM (active).

In the case of `C=CC[N+]1([C@H]2C[C@H]3[C@@H]4CC[C@H]5C[C@H](O)[C@@H](N6CCOCC6)C[C@]5(C)[C@@H]4CC[C@]3(C)[C@H]2OC(C)=O)CCCC1`, the Potency result in assay [1], in assay [3], in [8] and in assay [7] was “inactive” each time. The Potency in assay [2] was 18.7 µM (active).

Regarding `CCN(CCO)CCCOc1ccc2c(Nc3cc(CC(=O)Nc4cccc(F)c4)[nH]n3)ncnc2c1`, the Potency entry in [1], in assay [2], in assay [10], in [5], in [4] and in [6] was “inactive” in each case. For the same compound, the Potency entry in assay [7] was “inactive”. Besides, the figures for the Potency in assay [8] and in [9] were 1.05 µM (active) and 0.264 µM (active), respectively.

Consider `CC[C@H](C)n1cc(C)c2c(C(=O)NCc3c(C)cc(C)[nH]c3=O)cc(-c3ccc(N4CCNCC4)nc3)cc21`, for which the Potency was 26.4 µM (active) in assay [1]; 0.935 µM (active) in assay [2]; 23.5 µM (active) in assay [10]; 23.5 µM (active) in assay [8]; 23.5 µM (active) in [9]. In addition, the Potency entry in assay [4] was “inactive”.
